# Screening data: PubChem BioAssay, National Center for Advancing Translational Sciences (NCATS)
# VDR inh – Inhibitors of the vitamin D receptor (VDR): qHTS; Potency, µM, for the others: max response, negative = inhibition, usual class: inhibitors; VDR-SRC2-3 peptide fluorescence polarization, 2 h; Vitamin D3 receptor (Homo sapiens), P11473; 400,000 compounds, 0.93% hits; AID 504847, 2011
# Target sequence (P11473 whole entry, looked up): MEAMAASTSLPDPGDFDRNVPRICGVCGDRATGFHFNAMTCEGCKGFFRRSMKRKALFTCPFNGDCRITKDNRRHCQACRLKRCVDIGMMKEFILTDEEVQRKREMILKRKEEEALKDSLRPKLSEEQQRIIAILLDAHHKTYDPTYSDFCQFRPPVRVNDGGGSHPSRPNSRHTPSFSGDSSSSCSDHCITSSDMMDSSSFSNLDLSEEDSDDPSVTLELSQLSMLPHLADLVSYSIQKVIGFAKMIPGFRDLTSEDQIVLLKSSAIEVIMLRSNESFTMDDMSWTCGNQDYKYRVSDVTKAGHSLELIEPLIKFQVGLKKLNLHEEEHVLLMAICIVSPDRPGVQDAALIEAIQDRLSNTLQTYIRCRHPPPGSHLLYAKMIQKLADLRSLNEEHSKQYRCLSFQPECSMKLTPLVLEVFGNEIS
#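 VDR–SRC2-3 interaction, FP format. Cmpds 23 nl via pintool, brief spin, 2 h ambient incubation.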
# PLK1 PBD block – qHTS for Inhibitors of PLK1-PDB (polo-like kinase 1 - polo-box domain): Primary Screen; Serine/threonine-protein kinase PLK1 (Homo sapiens), P53350; Plk1 PBD binding of FITC phosphopeptide, fluorescence polarization; Potency, µM, without a hit: max response, negative = inhibition, most hits filed as inhibitors; 360,000 compounds, 2.8% hits; AID 720504, 2013; further: series mostly up to about 57 µM; nearly all actives have a fitted effect of over 65% in size
# ALOX12 inh – Primary qHTS assay for inhibitors of human arachidonate 12S-lipoxygenase (ALOX12): Round 2. Polyunsaturated fatty acid lipoxygenase ALOX12 (Homo sapiens), P18054. purified 12hLO, xylenol orange hydroperoxide absorbance. Potency, µM (highest dose often 108 µM), inactives show at the highest dose activity change, negative = inhibition, most hits filed as inhibitors. 580,000 compounds, 1.1% hits. AID 1671190, 2021
#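 Hydroperoxide product was detected by ferrous iron/xylenol orange as the 573 to 405 nm absorbance ratio. Arachidonic acid at 40 uM (final) was turned over for 30 min at room temperature by 150 nM human 12hLO, pH 7.0 Hepes buffer, after 15 min compound preincubation.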
# Sfp PPTase inh – qHTS Assay for Inhibitors of Bacillus subtilis Sfp phosphopantetheinyl transferase (PPTase); 4'-phosphopantetheinyl transferase ffp (Bacillus subtilis), Q9F4F7; Biochemical Sfp PPTase activity, qHTS; Potency, µM, for inactives: largest response in the series, negative = inhibition, hits mostly inhibitors; 310,000 compounds, 3.5% hits; AID 1490, 2009;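 further: the enzyme is Sfp with the accession as filed and its product quenches rhodamine fluorescence; 0% = enzyme reaction without inhibitor and -100% = no enzyme wells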
#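 Buffer: 50 mM Hepes-Na pH 7.6, 10 mM MgCl2, 0.01% Nonidet P-40, 0.01% BSA. Enzyme 15 nM, pre-exposed to compound 15 min; substrates then added and fluorescence change tracked over 30 min.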
# * marks the source's active call; other numbers are inactive results; ? = inconclusive; nt = no result shown; [ ] = another dose, or the depositor's remark. Compounds with a hit are over-represented: about 4.2% of the library has one in this group of screens. The call rests on the fitted dose curve; in most records, active means well fitted curve in the direction sought with a large enough effect; inconclusive means small, poorly fitted or top-dose-only effect, or another doubt; inactive means no such curve, though single readings can be large; an effect the other way counts as inactive or inconclusive. Unless noted, on the % scale 0 is the no-effect control and ±100 the full control effect; potency means the concentration at half of the fitted maximal effect.
SMILES,VDR inh,PLK1 PBD block,ALOX12 inh,Sfp PPTase inh
Cc1ccccc1-c1nc(C#N)c(NCC2CCCO2)o1 (stereo not given),nt,nt,-5%,nt
O=C1c2ccccc2C(=O)C12OC2c1ccc(Cl)cc1Cl (stereo not given),89µM*,-27%,-3%,-13%
N#C/C(=C\c1ccccc1[N+](=O)[O-])C(=O)NC1CCCCC1,?,-15%,-1%,89µM*
O=C(c1cccc(C(=O)N2CCN(c3ncccn3)CC2)c1)N1CCN(c2ncccn2)CC1,14%,0%,6%,13%
Cc1ncc(CO)c(/C=N/NC(=S)Nc2ccc(Cl)c(Cl)c2)c1O,?,27µM*,45µM*,50µM*
CCOC(=O)Cc1csc(NC(=O)/C=C/c2ccco2)n1,-19%,-28%,9%,71µM*
O=C(NCc1cccnc1)c1csc([C@@H]2O[C@H](CO)[C@H](O)[C@H](O)[C@H]2O)n1,nt,-1%,?,nt
Cc1cnc(CCNC(=O)c2cccs2)n1CC1CC1,nt,nt,36%,nt
O=C(CCN1CCCCC1)Nc1cccc(Cl)c1,-12%,27µM*,2%,5%
O=C(OCCN1CCCCC1)c1ccc(Cl)cc1,-13%,-3%,130%,89µM*
COc1cccc(OC)c1C(=O)NCC12CC3CC(C1)CC(CNC(=O)c1c(OC)cccc1OC)(C3)C2,-5%,3%,7%,24%
COc1ccc(Cl)cc1C(=O)N1CCC(n2cc(-c3nc(C)no3)nn2)C1 (stereo not given),nt,nt,28%,nt
COc1ccccc1-c1ccc2ncc(Nc3ccnc(N4CCOCC4)c3)n2n1,nt,nt,75%[176 µM],nt
Cc1ccc(Cn2cc(-c3ccncc3)cc2C(=O)NC2CC2)cc1,nt,nt,28µM*,nt
CCn1c(C)c(C(C)=O)c(NCc2ccccc2)nc1=S,-2%,-2%,-27%,-1%
Cc1cccc(-n2cnc(C(=O)N3CCN(C)CC3)c2)n1,-2%,-8%,3%,-2%
O=C(NC1CCCc2c1[nH]c1ccccc21)c1ccccc1 (stereo not given),nt,nt,-4%,nt
CC1=C(C(=O)OCC(C)C)C(c2ccc(Br)s2)NC(=O)N1 (stereo not given),-17%,0%,-11%,10%
CCOC(=O)c1c(NC(=O)c2nn(CC)cc2Br)sc2c1CCCCC2,1%,-17%,-20%,20µM*
Cc1ccccc1/C=N/Nc1nc2ccccc2c(=O)n1O,-11%,12µM*,179%,32µM*
CC[n+]1ccccc1/C=C1\Sc2ccc(C)cc2N1C,-11%,2%,40µM*,-9%
O=C(NC(=S)NCCC1=CCCCC1)c1ccccc1Br,-20%,?,16µM*,?
Cc1ccc(/C(N)=N/OC(=O)CCc2ccccc2)cc1,0%,-8%,14%,-13%
COc1ccc2nc(Cl)c(C3CC(c4ccco4)=NN3C(=O)CCC(=O)O)cc2c1 (stereo not given),-7%,-10%,-5%,-11%
S=c1[nH]nc(NCCCN2CCOCC2)s1,89µM*,12µM*,?,35µM*
SMILES,VDR inh,PLK1 PBD block,ALOX12 inh,Sfp PPTase inh
Nc1nc2n(n1)C(=O)CC(c1ccccc1)N2 (stereo not given),5%,27µM*,-6%,28%
CCn1ncc(N2CCCC(CC(=O)NCC3CC3)C2)cc1=O (stereo not given),nt,nt,11%,nt
COc1ccc([N+](=O)[O-])cc1NC(=S)NC(NC(C)=O)C(Cl)(Cl)Cl (stereo not given),-2%,27µM*,-11%,-5%
N#CC1=C(Nc2ccccc2Cl)SC(c2ccncc2)NC1=O (stereo not given),nt,27µM*,?,nt
O=C(OCC(=O)N1CCCC1=O)c1cc(=O)c2ccccc2o1,nt,nt,-26%,nt
CCOc1cc(-c2nn3c(-c4cccc(C)c4)nnc3s2)cc(OCC)c1OCC,nt,nt,4%,nt
O=C(CNC(=O)c1ccccc1F)NCCOc1ccccc1Cl,-9%,27µM*,-11%,1%
Cc1cc(/C=N/n2c(COc3ccccc3C)nc3ccccc3c2=O)c(O)c([N+](=O)[O-])c1,6%,?,-15%,-7%
COc1ccccc1N1C(C)=CC(=C(C#N)c2nc3ccccc3s2)C=C1C,2%,?,-12%,3%
O=S(=O)(N/N=C1/CC(c2ccccc2)Oc2ccccc21)c1ccc(Br)cc1 (stereo not given),-3%,-19%,-10%,7%
O=C(NC(c1ccccc1)c1cc(Cl)c2cccnc2c1O)c1cccnc1 (stereo not given),nt,nt,?,-7%
O=c1[nH]c(/C=C\c2cccc(F)c2)nc(O)c1[N+](=O)[O-],40µM*,0%,0%,3%
COc1ccc(-n2ncc(C(=O)NCc3ccccc3)c2C2CCN(C(=O)OC(C)(C)C)CC2)cc1,-4%,nt,-20%,nt
Cc1ccc(NC(=O)c2ccc3nc(N4CCOCC4)sc3c2)c(Cl)c1,6%,?,?,50µM*
O=C(O)Cn1c(-c2ccccc2)nc2ccccc21,-6%,27µM*,?,22%
CCCCCCCC#Cc1ccccc1/C=N/S(=O)c1ccc(C)cc1 (stereo not given),?,15µM*,nt,25µM*
CCCCn1c(-c2ccc(OC)cc2)nc2c(=O)n(C)c(=O)[nH]c21,50µM*,?,?,-1%
COC(=O)c1cc(NC(=O)c2ccc([N+](=O)[O-])cc2)c(=O)oc1C,-9%,-6%,2%,-15%
COc1cccc(Nc2nc(NCC3CCCO3)c3ccccc3n2)c1 (stereo not given),-15%,-7%,?,25µM*
COc1cc(C(O)P(=O)(OCC(C)C)OCC(C)C)cc(OC)c1OC (stereo not given),-8%,12µM*,22%,7%
CCOc1ccccc1NC(=O)C1CCC(=O)N1S(=O)(=O)c1ccc(C)cc1 (stereo not given),-16%,-6%,-21%,15%
COc1ccc(-c2cc(=O)oc3c(O)c(O)ccc23)cc1,1%,-10%,1.1µM*,6%
COc1cccc(-n2c(SCC(N)=O)nc3c([nH]c4ccccc43)c2=O)c1,20%,-2%,-25%,20µM*
O=C(O)c1cc(-c2ccc(/C=N/Nc3ccc(Cl)cc3)o2)ccc1Cl,-29%,30µM*,?,-21%
Cn1c(=O)cc(SCC(=O)NCC2CCCO2)c2ccc(Cl)cc21 (stereo not given),-6%,1%,-3%,18%
CCCCCCn1c(=O)[nH]c2nc3cc(N)c(C)cc3nc2c1=O,?,3µM*,?,?
COC(=O)CC/C(O)=C1\C(=O)CC(C)(C)CC1=NCCc1nc2ccccc2[nH]1,-17%,21µM*,-11%,9%
O=C(NCc1ccccc1)O[C@H]1CC[C@@]23CCCN2C(=O)CCC[C@H]3[C@H]1Cc1ccccc1,nt,nt,-11%,nt
COc1ccc2c(c1)OC(C)(C)C(c1ccccc1)C2c1ccc(OCCN2CCCC2)cc1 (stereo not given),-7%,nt,nt,50µM*
COc1cc(/C=C2\SC(=Nc3ccccc3)N(CCc3c[nH]c4ccccc34)C2=O)ccc1OC(C)C(=O)O (stereo not given),?,?,?,-27%
